From PubChem BioAssay (NCI) come the findings set out here.

This is part of a sample that, as a whole, favours compounds with a hit. Of some 83,000 tested, about 20% had one in any assay.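 Single-dose data. Exposure time 48 hours. Values below 10 considered active.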 A number with no mark means an inactive call. Calls of active or inactive are those of the source.

Among the test systems are DU-145 prostate; K-562 leukemia; MALME-3M melanoma; MDA-MB-231 breast; RXF 393 renal; SF-268 CNS; SF-295 CNS; SF-539 CNS; UACC-257 melanoma; M14 melanoma; HCT-15 colon; HT29 colon; SNB-75 CNS; SNB-19 CNS; U251 CNS; PC-3 prostate; SK-MEL-5 melanoma; UACC-62 melanoma; LOX IMVI melanoma; SK-MEL-28 melanoma.
Common to all, as to assay: NCI-60 one-dose screen, 48 h (100 = growth as untreated, 0 = no growth, -100 = all killed)
Conditions in all cases: 10 µM unless noted

Take `CCN(CC)CCNc1nc2ccccc2c2c(=O)c3cc(Cl)ccc3sc12`: the growth in the assay with DU-145 prostate was 43%; in the assay with K-562 leukemia, -25.5% (active); in the assay on MALME-3M melanoma it was 88.4%; in the assay on MDA-MB-231 breast, -2.23% (active); with RXF 393 renal it was 79.1%; in the assay on SF-268 CNS it was 62.1%. Besides, the growth was 29.2% in the assay on SF-295 CNS; 67.2% with SF-539 CNS; 93.2% in the assay on UACC-257 melanoma; 31% with M14 melanoma; 39.8% with HCT-15 colon; 18.3% in the assay with HT29 colon. Further, the growth in the assay with SNB-75 CNS is 29.6%; in the assay with SNB-19 CNS, 69.5%; in the assay on U251 CNS, 39.7%; in the assay with PC-3 prostate, 56.7%; in the assay on SK-MEL-5 melanoma it was 74.4%; with UACC-62 melanoma, 65.4%. The growth in the assay on LOX IMVI melanoma is -58.8% (active); in the assay on SK-MEL-28 melanoma, 98.1%.
On to `CCOC(=O)c1c(C)nc2c(c1N)CC(=O)N2Cc1ccc(F)cc1`, for which the growth is 100% in the assay with DU-145 prostate; 93.3% in the assay with K-562 leukemia; 116% with MALME-3M melanoma; 97.9% with MDA-MB-231 breast; 101% with RXF 393 renal; 96.4% in the assay with SF-268 CNS. Also, the growth in the assay with SF-295 CNS is 95.3%; in the assay on SF-539 CNS it was 92.9%; in the assay on UACC-257 melanoma, 96%; in the assay on M14 melanoma it was 94.8%; with HCT-15 colon, 95.9%; in the assay on HT29 colon it was 90%. Moreover, the growth in the assay with SNB-75 CNS is 95%; in the assay on SNB-19 CNS, 97.1%; in the assay with U251 CNS, 91.2%; in the assay on PC-3 prostate it was 80%; in the assay with SK-MEL-5 melanoma it was 92.9%; with UACC-62 melanoma, 90.1%. The figures for the growth in the assay with LOX IMVI melanoma and in the assay on SK-MEL-28 melanoma were 93.5% and 111%, respectively.
Take `Cc1ccc(-c2cnc3sc(C(=O)NCCc4ccccc4)c(C)n23)cc1`: the growth in the assay with DU-145 prostate is 99.1%; with K-562 leukemia, 93.9%; in the assay on MALME-3M melanoma, 95.5%; in the assay with MDA-MB-231 breast, 79.1%; with RXF 393 renal it was 99.1%; with SF-268 CNS it was 86.7%. Also, the growth was 104% with SF-295 CNS; 96.6% in the assay on SF-539 CNS; 120% with UACC-257 melanoma; 91.9% with M14 melanoma; 97.9% in the assay on HCT-15 colon; 113% in the assay on HT29 colon. The growth is 79.3% in the assay on SNB-75 CNS; 92.1% in the assay with SNB-19 CNS; 95% in the assay on U251 CNS; 81.7% with PC-3 prostate; 99.7% with SK-MEL-5 melanoma; 85.9% in the assay with UACC-62 melanoma. Also, the growth in the assay on LOX IMVI melanoma was 84.4%; with SK-MEL-28 melanoma it was 104%.
On to `CNc1nc2c(s1)C(c1cc(F)ccc1F)CC(=O)N2` (stereo not given), for which the growth was 76.3% with DU-145 prostate; 18.5% with K-562 leukemia; 70.2% in the assay on MALME-3M melanoma; 69.6% in the assay with MDA-MB-231 breast; 75.5% in the assay on RXF 393 renal; 79.3% in the assay on SF-268 CNS. Moreover, the growth was 87.4% in the assay on SF-295 CNS; 53.8% in the assay on SF-539 CNS; 86.7% with UACC-257 melanoma; 47.3% with M14 melanoma; 42% with HCT-15 colon; 82.4% with HT29 colon. Further, the growth in the assay with SNB-75 CNS is 32.4%; with SNB-19 CNS, 72.2%; in the assay with U251 CNS it was 67.6%; in the assay on PC-3 prostate, 81.1%; with SK-MEL-5 melanoma it was 64.5%; with UACC-62 melanoma, 50.1%. Besides, the results for the growth in the assay on LOX IMVI melanoma and in the assay with SK-MEL-28 melanoma were 73.4% and 69.6%, respectively.
On to `O=C(Cc1ccc2c(c1)OCCO2)Nc1nc2ccc(F)cc2s1`, for which the growth was 107% in the assay on DU-145 prostate; 76.3% in the assay with K-562 leukemia; 97.3% with MALME-3M melanoma; 115% in the assay on MDA-MB-231 breast; 43% in the assay with RXF 393 renal; 119% in the assay on SF-268 CNS. For the same compound, the growth is 106% with SF-295 CNS; 101% in the assay with SF-539 CNS; 109% in the assay with UACC-257 melanoma; 100% in the assay on M14 melanoma; 77.2% in the assay on HCT-15 colon; 105% with HT29 colon. Also, the growth in the assay on SNB-75 CNS is 84.5%; with SNB-19 CNS, 116%; in the assay on U251 CNS, 103%; in the assay with PC-3 prostate it was 93.2%; in the assay on SK-MEL-5 melanoma, 91.1%; in the assay with UACC-62 melanoma, 102%. In addition, the growth was 93.8% with LOX IMVI melanoma and 111% in the assay on SK-MEL-28 melanoma.
`NC1CCN(c2nc(Nc3cccc(C(F)(F)F)c3)c3c(=O)[nH]ccc3n2)CC1`: the growth with DU-145 prostate is 7.32% (active); in the assay with K-562 leukemia, -48.7% (active); in the assay with MALME-3M melanoma it was -64.1% (active); with MDA-MB-231 breast, -62% (active); in the assay on RXF 393 renal it was -93.6% (active); in the assay with SF-268 CNS, -46.2% (active). The growth in the assay on SF-295 CNS is -56.7% (active); in the assay on SF-539 CNS, -96.5% (active); in the assay with UACC-257 melanoma, -74.6% (active); with M14 melanoma, -95.2% (active); in the assay with HCT-15 colon it was -80% (active); with HT29 colon it was -16.3% (active). The growth was -76.8% (active) in the assay with SNB-75 CNS; -14.3% (active) in the assay with SNB-19 CNS; -82.1% (active) in the assay with U251 CNS; 19.3% with PC-3 prostate; -96.2% (active) in the assay with SK-MEL-5 melanoma; -80.4% (active) with UACC-62 melanoma. The growth was -94.2% (active) in the assay on LOX IMVI melanoma and -85.4% (active) in the assay with SK-MEL-28 melanoma.
Consider `CC1=C(SCCC(=O)OC(C[Se]C2=C(C)C(=O)c3ccccc3C2=O)C(=O)NC(C)(C)C)C(=O)c2ccccc2C1=O` (stereo not given), for which the growth in the assay on DU-145 prostate was -99% (active); in the assay on K-562 leukemia it was 7.31% (active); with MALME-3M melanoma, -74.9% (active); with MDA-MB-231 breast, -58% (active); with RXF 393 renal, -89.1% (active); in the assay with SF-268 CNS it was -96.2% (active). For the same compound, the growth in the assay with SF-295 CNS was -30.9% (active); with SF-539 CNS it was -99.8% (active); with UACC-257 melanoma it was -88.1% (active); in the assay with M14 melanoma it was -84.1% (active); in the assay with HCT-15 colon, 1.48% (active); in the assay on HT29 colon, -5.09% (active). Moreover, the growth in the assay with SNB-75 CNS is -95.9% (active); with SNB-19 CNS it was -92.6% (active); in the assay on U251 CNS it was -69% (active); in the assay on PC-3 prostate, -64% (active); with SK-MEL-5 melanoma it was -99.4% (active); in the assay with UACC-62 melanoma, -91.2% (active). The growth with LOX IMVI melanoma is -52.2% (active); in the assay on SK-MEL-28 melanoma it was -96% (active).
Consider `O=C(Cc1ccc(F)c(Cl)c1)Nc1cc(C2(C(F)(F)F)CC2)nn1CC1CCCCC1`, for which the growth with DU-145 prostate is 20.9%; with K-562 leukemia, 11.1%; in the assay on MALME-3M melanoma, -24.1% (active); in the assay with MDA-MB-231 breast it was -60.3% (active); in the assay on RXF 393 renal, -28.7% (active); in the assay on SF-268 CNS it was 9.97% (active). Besides, the growth in the assay on SF-295 CNS was 1.21% (active); in the assay on SF-539 CNS, 8.62% (active); in the assay on UACC-257 melanoma it was -9.88% (active); with M14 melanoma, 17.1%; in the assay on HCT-15 colon, 5.75% (active); with HT29 colon, 8.71% (active). In addition, the growth with SNB-75 CNS is -8.19% (active); in the assay on SNB-19 CNS, 14.7%; in the assay with U251 CNS, 1.68% (active); in the assay on PC-3 prostate, 0.348% (active); with SK-MEL-5 melanoma, -74.5% (active); in the assay on UACC-62 melanoma, 0.508% (active). The figures for the growth in the assay on LOX IMVI melanoma and in the assay on SK-MEL-28 melanoma were 11.6% and 19.7%, respectively.
